Inconclusive results are not listed. The source made the active and inactive calls. Unless noted, calls come from the whole dose curve; as a rule, active = well fitted curve in the direction sought with a large enough effect in the repeat runs; inconclusive = weak or mixed curves; inactive = flat fitted curve, though single readings scatter.
Legend:
[1] = qHTS assay to test for compound auto fluorescence at 535 nm (green) in HEK293 cells (AID 720680)
[2] = qHTS assay to test for compound auto fluorescence at 460 nm (blue) in HEK293 cell free culture (AID 720681)
Method in brief: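 Test compounds were pinned into cell-free culture medium (DMEM with 10% FBS) and fluorescence was read directly at Ex/Em 405/460 nm. Signals were expressed as fluorescence equivalents of triamterene, with DMSO vehicle as control.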

[3] = qHTS assay to test for compound auto fluorescence at 535 nm (green) in HEK293 cell free culture (AID 720682)
Method in brief: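 Read-out: 485/535 nm fluorescence intensity, calibrated against fluorescein. Medium only (DMEM + 10% FBS, no cells); test compound or DMSO vehicle added by pintool before plate reading.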

[4] = qHTS assay to test for compound auto fluorescence at 590 nm (red) in HEK293 cell free culture (AID 720683)
Method in brief: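 Tox21 10K library compounds were pinned into cell-free DMEM with 10% FBS and fluorescence was read at excitation 540 nm. Activity is expressed as Rose Bengal sodium equivalency.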

[5] = qHTS assay to test for compound auto fluorescence at 590 nm (red) in HepG2 cell free culture (AID 720684)
Method in brief: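 Measured in medium alone (MEM containing 10% FBS) following pintool addition of compound; emission at 590 nm with 540 nm excitation, referenced to Rose Bengal sodium.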

[6] = qHTS assay to test for compound auto fluorescence at 460 nm (blue) in HepG2 cell free culture (AID 720685)
Method in brief: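 Compound (23 nL) or DMSO pinned into cell-free MEM with 10% FBS; blue fluorescence read at 405/460 nm excitation/emission, expressed as auto-fluorescence equivalency to triamterene.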

[7] = qHTS assay to test for compound auto fluorescence at 535 nm (green) in HepG2 cell free culture (AID 720686)
[8] = qHTS assay to test for compound auto fluorescence at 460 nm (blue) in HepG2 cells (AID 720687)
Method in brief: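 Cells (2,000/well in MEM with 10% FBS) attached overnight at 37 C, then were exposed to compound or DMSO for 1 hr at 37 C, 5% CO2. Fluorescence read at Ex/Em 405/460 nm, expressed as triamterene-equivalent signal.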

[9] = target: Glucocorticoid receptor (Homo sapiens) (UniProt P04150); assay: qHTS assay to identify small molecule agonists of the glucocorticoid receptor (GR) signaling pathway (AID 720691; active = well fitted activation curve with a large enough effect in the signal ratio in the repeat runs, not every such curve was filed as active; the % refers to the signal ratio)
Method in brief: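 Fluorescence intensity from LiveBLAzer B/G FRET substrate (2 h, room temperature) reports beta-lactamase expression driven by the glucocorticoid response element in GR-bla HeLa cells after 18 h compound exposure at 37 C.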

[10] = target: Glucocorticoid receptor (Homo sapiens) (UniProt P04150); assay: qHTS assay to identify small molecule antagonists of the glucocorticoid receptor (GR) signaling pathway (AID 720692; active = well fitted inhibition curve with a large enough effect in the signal ratio in the repeat runs, not every such curve was filed as active; the % refers to the signal ratio; note: potency is the fitted concentration of half-maximal effect)
Method in brief: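 HeLa GR-bla cells; cmpd + dex 5 nM final, 18 h 37 C; LiveBLAzer B/G FRET substrate 2 h RT; fluorescence intensity read. Antagonist mode, qHTS.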

Measured: Potency

Chain of Glucocorticoid receptor (Homo sapiens) (P04150 whole entry, looked up): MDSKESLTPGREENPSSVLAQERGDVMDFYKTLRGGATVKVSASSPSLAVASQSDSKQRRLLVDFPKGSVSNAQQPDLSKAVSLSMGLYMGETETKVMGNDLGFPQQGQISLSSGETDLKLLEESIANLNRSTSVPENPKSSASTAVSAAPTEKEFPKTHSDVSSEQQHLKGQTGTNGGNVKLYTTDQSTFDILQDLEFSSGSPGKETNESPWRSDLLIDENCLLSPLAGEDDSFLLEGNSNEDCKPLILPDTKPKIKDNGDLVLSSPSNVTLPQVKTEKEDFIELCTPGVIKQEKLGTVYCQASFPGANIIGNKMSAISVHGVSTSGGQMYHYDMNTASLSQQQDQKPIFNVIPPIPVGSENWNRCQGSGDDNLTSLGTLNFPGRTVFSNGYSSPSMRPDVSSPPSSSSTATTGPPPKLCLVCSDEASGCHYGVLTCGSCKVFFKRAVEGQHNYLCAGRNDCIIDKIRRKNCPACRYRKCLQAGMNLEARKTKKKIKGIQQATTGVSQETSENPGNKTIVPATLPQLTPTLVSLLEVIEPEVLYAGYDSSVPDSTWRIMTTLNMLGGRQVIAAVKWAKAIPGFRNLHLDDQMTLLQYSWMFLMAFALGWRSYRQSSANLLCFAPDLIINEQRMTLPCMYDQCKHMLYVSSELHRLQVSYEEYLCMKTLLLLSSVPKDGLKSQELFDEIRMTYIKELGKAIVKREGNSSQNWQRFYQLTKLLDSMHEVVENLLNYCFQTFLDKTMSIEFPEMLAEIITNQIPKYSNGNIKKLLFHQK

Cn1cc(-c2ccccc2)c(=O)c(-c2cccc(C(F)(F)F)c2)c1
inactive: all assays above

C=CCO
inactive: all assays above

Nc1ccc(Cc2ccc(N)cc2)cc1
inactive: all assays above

O=c1[nH]c2ccccc2c(=O)o1
inactive: all assays above

Cc1ccc(N)cc1N
not listed: [2] | [8]
inactive: all other assays above

CCOP(=S)(OCC)SCCSCC
inactive: all assays above

CCOC(=O)c1ccccc1C(=O)OCC
inactive: all assays above

CC(C)(C)OOC(=O)c1ccccc1
inactive: all assays above

CC(C)(C)C(O)(CCc1ccc(Cl)cc1)Cn1cncn1 (stereo not drawn)
active: [10] 43.6 µM
inactive: all other assays above

O=[N+]([O-])c1ccc(Oc2ccc(Cl)cc2Cl)cc1
inactive: all assays above

COC(=O)NS(=O)(=O)c1ccc(N)cc1
inactive: all assays above

c1ccc2c(c1)oc1ccccc12
inactive: all assays above

C#CCN(C)[C@H](C)Cc1ccccc1
inactive: all assays above

CC(NC(C)(C)C)C(=O)c1cccc(Cl)c1 (stereo not drawn)
inactive: all assays above

CC(=O)C=C(C)C
inactive: all assays above

COC(=O)c1ccccc1N
inactive: all assays above

c1ccc2c(c1)Oc1ccccc1O2
inactive: all assays above

O=[N+]([O-])c1ccccc1
inactive: all assays above

c1ccc(-c2ccccc2)cc1
inactive: all assays above

C=CC(N)=O
inactive: all assays above

ClCc1cccnc1
inactive: all assays above

CC(Br)C(=O)O (stereo not drawn)
inactive: all assays above

O=C(O)c1ccccn1
inactive: all assays above

CC(C)C1(C)N=C(c2nc3ccccc3cc2C(=O)O)NC1=O (stereo not drawn)
inactive: all assays above

O=c1[nH]c(=O)[nH]c(=O)[nH]1
inactive: all assays above

CC(C)N1C(=O)c2ccccc2NS1(=O)=O
inactive: all assays above

O=S(=O)(c1ccc(O)cc1)c1ccc(O)cc1
inactive: all assays above

CCCN(CCC)N=O
inactive: all assays above

CC(C#N)CCC#N (stereo not drawn)
inactive: all assays above

CC1C=[C-]C=C1.[C-]#[O+].[C-]#[O+].[C-]#[O+].[Mn]
inactive: all assays above

CCCCCCCCCCCC#N
inactive: all assays above

CC(Oc1ccc(Cl)cc1Cl)C(=O)O (stereo not drawn)
inactive: all assays above

CN(C)CCO
inactive: all assays above

CN(N=O)c1ccccc1
inactive: all assays above

C#CC(C)(C)NC(=O)c1cc(Cl)cc(Cl)c1
inactive: all assays above

Nc1c(Cl)c(Cl)nc(C(=O)O)c1Cl
inactive: all assays above

CCCC1COC(Cn2cncn2)(c2ccc(Cl)cc2Cl)O1 (stereo not drawn)
inactive: all assays above

Source: PubChem BioAssay (Tox21)
